Activity calls are given as the source filed them. The calls were made as follows: active = hit-call score of the fitted dose curve at least 0.9, where 1 is the maximum; inactive = score below 0.9.
What follows are compounds tested on E-selectin (Homo sapiens) (UniProt P16581) (assay: BSK_LPS_Eselectin: BioMAP Diversity Plus: LPS Assay for Eselectin Biomarker Activity (AID 2283077)). Conditions: primary human HUVEC with PBMC; actives raise or lower the signal.
Sequence of E-selectin (Homo sapiens) (P16581 whole entry, looked up): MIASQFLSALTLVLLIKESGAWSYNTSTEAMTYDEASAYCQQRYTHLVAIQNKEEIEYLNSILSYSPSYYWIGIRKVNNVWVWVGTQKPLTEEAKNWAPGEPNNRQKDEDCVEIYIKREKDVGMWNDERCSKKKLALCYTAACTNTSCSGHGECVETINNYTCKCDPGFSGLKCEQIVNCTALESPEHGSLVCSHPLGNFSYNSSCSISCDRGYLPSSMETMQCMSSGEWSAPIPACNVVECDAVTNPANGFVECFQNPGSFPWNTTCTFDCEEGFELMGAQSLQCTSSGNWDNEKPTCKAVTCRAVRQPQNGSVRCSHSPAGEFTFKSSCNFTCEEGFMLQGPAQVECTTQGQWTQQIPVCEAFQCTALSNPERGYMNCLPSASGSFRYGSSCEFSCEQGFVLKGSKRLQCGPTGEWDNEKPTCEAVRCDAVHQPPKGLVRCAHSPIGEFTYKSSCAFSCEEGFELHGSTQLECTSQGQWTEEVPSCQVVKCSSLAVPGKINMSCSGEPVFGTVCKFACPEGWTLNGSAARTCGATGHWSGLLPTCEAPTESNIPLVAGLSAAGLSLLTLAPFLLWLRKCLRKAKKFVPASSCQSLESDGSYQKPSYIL
Method in brief: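 Primary human vascular co-culture (endothelium plus PBMC) was dosed with chemical, then E-selectin quantified by ELISA at 24 h. Endpoint values derive from bidirectional curve fitting relative to DMSO.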
For `O=C(O)C(Cl)(Cl)Cl`, the outcome was “inactive”.
In the case of `Oc1cccc2cccnc12`, the outcome is reported as “inactive”.
With `CC(=O)OC(c1ccccc1)C(Cl)(Cl)Cl` (stereo not drawn) the outcome was “inactive”.
`C[C@]12CCC(=O)C[C@@H]1CC[C@@H]1[C@@H]2CC[C@]2(C)[C@@H](O)CC[C@@H]12` was tested, and the AC50 was 28.1 µM (active).
For `COP(=S)(OC)Oc1ccc(Sc2ccc(OP(=S)(OC)OC)cc2)cc1`, the outcome was “inactive”.
In the case of `C(=NC1CCCCC1)=NC1CCCCC1`, the AC50 is reported as 34.9 µM (active).
For `COc1cc(OC)nc(NC(=O)NS(=O)(=O)c2ncccc2C(=O)N(C)C)n1`, the outcome was “inactive”.
With `CC12CC1(C)C(=O)N(c1cc(Cl)cc(Cl)c1)C2=O` (stereo not drawn) the outcome was “inactive”.
For `COC(=O)c1sccc1S(=O)(=O)NC(=O)Nc1nc(C)nc(OC)n1`, the outcome was “inactive”.
`C=C(C)C(=O)[O][Sn]([CH2]CCC)([CH2]CCC)[CH2]CCC` was tested, and the AC50 was 0.148 µM (active).
For `CC(C)(C)c1cc(O)ccc1O`, the AC50 was 12.4 µM (active).
For `CCCCCCCCc1ccc(O)cc1`, the AC50 was 37.8 µM (active).
With `O=C(Nc1ccc2[nH]ccc2c1)c1cc2cc(F)ccc2n1Cc1cccc(F)c1` the AC50 was 12.4 µM (active).
`O=C(OC1CCCCC1)c1ccccc1C(=O)OC1CCCCC1` was tested, and the AC50 was 20.9 µM (active).
With `C=CC(=O)OCCCCCC(C)C` the outcome was “inactive”.
`CC(C)(C)CC(C)(C)c1ccc(O)cc1` was tested, and the AC50 was 11.7 µM (active).
With `CCNc1nc(NC(C)(C)C)nc(SC)n1` the outcome was “inactive”.
With `CC(=O)[O][Hg][c]1ccccc1` the AC50 was 3.35 µM (active).
`Nc1cccc2ccccc12` was tested, and the outcome was “inactive”.
`ClCC(Cl)CCl` was tested, and the outcome was “inactive”.
In the case of `CCOP(=S)(OCC)Oc1nc(Cl)c(Cl)cc1Cl`, the outcome is reported as “inactive”.
`CCOP(=S)(OCC)SCSP(=S)(OCC)OCC` was tested, and the outcome was “inactive”.
`CCOP(=S)(OCC)SCCS(=O)(=O)CC` was tested, and the outcome was “inactive”.
For `CCOP(=S)(OCC)Oc1ccc(S(C)=O)cc1` (stereo not drawn), the outcome was “inactive”.
With `COC[C@H](C)N(C(=O)CCl)c1c(C)csc1C` the outcome was “inactive”.
With `ClC(Cl)=C(Cl)C(Cl)=C(Cl)Cl` the outcome was “inactive”.
With `COC(=O)Cc1ccccc1` the outcome was “inactive”.
For `O=[N+]([O-])c1ccc(O)c([N+](=O)[O-])c1`, the outcome was “inactive”.
`Nc1ncc([N+](=O)[O-])s1` was tested, and the outcome was “inactive”.
In the case of `NC(=S)Nc1ccccc1`, the outcome is reported as “inactive”.
In the case of `CCC(C)(C)c1ccc(O)c(C(C)(C)CC)c1`, the AC50 is reported as 27 µM (active).
In the case of `O=C(O)CCC(F)(C(F)(F)F)C(F)(F)F`, the outcome is reported as “inactive”.
`CCCCC(CC)CO[N+](=O)[O-]` (stereo not drawn) was tested, and the outcome was “inactive”.
